{"source": "the supplement of paper PMC12532568", "key": {"[1]": {"system": "Danio rerio larvae Tg(actc1b:ZsGreen-LC3), 3 dpf", "test": "LC3 puncta relative area vs vehicle, without NH4Cl (log2 fold change); higher = more autophagosomes", "conditions": "10 µM; treatment time 16 h; NH4Cl: none", "experimental": "(§1)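 Transgenic Tg(actc1b:ZsGreen-map1lc3) zebrafish larvae (2 dpf) were treated for 16 h with Tocris library compounds at 10 µM (n = 12 larvae per compound). Skeletal-muscle LC3 puncta area relative to body area was measured by high-content confocal imaging before and after 4 h of 100 mM NH4Cl (autophagic flux), normalised to vehicle (DMSO), and reported as log2 fold change.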"}, "[2]": {"system": "Danio rerio larvae Tg(actc1b:ZsGreen-LC3), 3 dpf", "test": "LC3 puncta relative area vs vehicle, with NH4Cl (autophagic flux) (log2 fold change); higher = more autophagy", "conditions": "10 µM; treatment time 16 h; NH4Cl: + 100 mM, 4 h", "experimental": "as §1"}}, "note": "Where a name gives a salt, the structure may show the parent alone.", "data": [{"smiles": "CN(C)CCCSC(=N)N", "note": "[Dimaprit dihydrochloride]", "values": [{"measurement": "LC3 puncta (log2)", "setting": "[1]", "value": 0.203}]}, {"smiles": "O=[N+]([O-])c1cccc2cn[nH]c12", "note": "[7-Nitroindazole]", "values": [{"measurement": "LC3 puncta (log2)", "setting": "[2]", "value": 0.507}]}]}
